From PubChem
p53 reactivation: restores transcriptional activity of mutant p53 | H1299 p53-A138V BP100-luciferase reporter, luminescence, 24 h | Potency, µM (series often up to 92.2 µM), inactives show top-dose activity change, positive = activation, actives largely listed as activators | actives 0.063% (n = 320,000) | AID 504706; also: potency is read from the fitted curve at half-maximal effect; % of control where 0% means no effect; nearly all actives have a fitted effect of over 45% in size
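p53-null H1299 cells stably carrying temperature-sensitive p53-A138V and a BP100-luciferase reporter were pinned with compounds (4-point, 1:5 series) and held 24 hrs at 37 deg C. Luminescence was read 10 min after detection reagent.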
ELG1 DNA repair: blocks ELG1-dependent DNA repair in HEK293T cells. HEK293T ELG1-luciferase reporter, luminescence, 16 h; DNA damage induced by 5-fluorouridine. Potency, µM (highest dose often 46.1 µM), without a hit: at the top dose activity change, negative = inhibition, most hits filed as inhibitors. actives 2.3% (n = 330,000). AID 504467; also: potency is read from the fitted curve at half-maximal effect; % is scaled to controls: 0 for no effect and ±100 for the full control effect; nearly all actives have a fitted effect of over 55% in size
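DMSO vehicle served as the neutral condition. Each well held 2,000 cells given 5-fluorouridine plus compound; after 16 hr at 37 °C/5% CO2, ONE-Glo was added and luciferase measured 30 min later.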
Gal4-VP16 FLuc: Gal4-VP16 reporter inhibition counter-screen | Potency, µM (doses to about 53.6 µM), for the others: at the highest dose activity, negative = inhibition, usual class: inhibitors | actives 3.5% (n = 310,000) | AID 2546 | Drosophila S2 Gal4-VP16 UAS-luciferase, luminescence, 20 h;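 also: Gal4-VP16 expression switched on by copper sulfate through the metallothionein promoter; potency is read from the fitted curve at half-maximal effect; % is scaled to controls: 0 for no effect and ±100 for the full control effect; nearly all actives have a fitted effect of over 50% in size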
RORgamma inh: inhibitors of mouse ROR gamma transcriptional activity; Potency, µM (doses to about 53.6 µM), inactives show at the top dose activity change, negative = inhibition, usual class: inhibitors; Drosophila S2 Gal4-RORgamma UAS-luciferase reporter, 20 h; actives 5.4% (n = 310,000); also: potency is read from the fitted curve at half-maximal effect; % is scaled to controls: 0 for no effect and ±100 for the full control effect; nearly all actives have a fitted effect of over 60% in size
Target sequence (P51450 whole entry, looked up, the tested form may be a part): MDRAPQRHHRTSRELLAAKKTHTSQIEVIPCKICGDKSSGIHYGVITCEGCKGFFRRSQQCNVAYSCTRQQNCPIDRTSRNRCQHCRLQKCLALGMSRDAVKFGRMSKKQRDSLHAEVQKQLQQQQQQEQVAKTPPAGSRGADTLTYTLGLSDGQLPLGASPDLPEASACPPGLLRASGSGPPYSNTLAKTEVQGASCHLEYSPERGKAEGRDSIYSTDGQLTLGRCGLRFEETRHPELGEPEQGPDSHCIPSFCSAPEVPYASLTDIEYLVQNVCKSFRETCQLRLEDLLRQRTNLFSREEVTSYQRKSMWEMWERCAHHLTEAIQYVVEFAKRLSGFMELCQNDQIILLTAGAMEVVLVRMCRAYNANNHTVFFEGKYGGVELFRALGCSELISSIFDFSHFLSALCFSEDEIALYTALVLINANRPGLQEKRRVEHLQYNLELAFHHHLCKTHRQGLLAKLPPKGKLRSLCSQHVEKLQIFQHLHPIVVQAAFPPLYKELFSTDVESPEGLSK
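Drosophila S2 cells stably expressing Gal4-DBD/mouse RORγ fusion under metallothionein promoter plus UAS-luciferase; compound 1 h, then 700 uM CuSO4 induction for 20 h at ambient temperature; inhibition read as reduced luminescence.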
Giardia killer: Giardia lamblia killing. Giardia lamblia trophozoite viability. activity change, % at 7.66 µM, hits read low. actives 0.15% (n = 340,000); in the data active = activity change below about -80%; inconclusive = between about -30% and that limit;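 also: parasites exposed to compound for two days anaerobically before the ATP read; % is scaled to controls: 0 for no effect and ±100 for the full control effect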
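Giardia lamblia trophozoites (100 cells/well) were incubated with compounds for 48 h at 37 deg C under anaerobic conditions. Viability was read as ATP content by one-step luminescence after 15-30 min at room temperature.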
BRCA1 expr up: BRCA1 expression activation. MCF7-BRCA1-FFLuc reporter, luminescence, 48 h; response scale: scaled: vehicle 0%, 10 µM genistein 100%. Potency, µM (top dose mostly 46.1 µM), without a hit: at the top dose activation, usual class: activators. actives 1.1% (n = 380,000); also: potency is read from the fitted curve at half-maximal effect; nearly all actives have a fitted effect of over 80% in size
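MCF7-BRCA1-FFLuc cells, 2000/well in phenol-red-free MEM, attached 2 h then treated 48 h at 37 C. Luciferase luminescence read 15 min after reagent; normalized to genistein maximum activation (10microM) and DMSO, concentration-response fitted.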
* hit, by the source's call; ? = inconclusive; · = not tested or not shown; ! = a repeat was not active; [ ] = remark or other dose. Most compounds without a hit are left out; they make up all but 7.6% or so of the library. Unless noted, calls follow the shape of the dose curve; as a rule, active = well fitted curve in the direction sought with a large enough effect; inconclusive = small, poorly fitted or top-dose-only effect, or another doubt; inactive = no such curve, though single readings can be large; an effect the other way counts as inactive or inconclusive.

SMILES	p53 reactivation	ELG1 DNA repair	Gal4-VP16 FLuc	RORgamma inh	Giardia killer	BRCA1 expr up
Cc1ccc(Nc2cc(C)nn2-c2nc(C)cc(C)n2)cc1	-5%	15µM*	3.2µM*	?	2	-41%
COC(=O)c1cccc(NC(=O)NC(=O)c2ccccc2Cl)c1	2%	?	-13%	?	-25	-74%
Cc1ccc(Nc2cc(C)nn2-c2nc(C)cc(=O)[nH]2)cc1	-13%	?	0.63µM*	0.18µM*	-19	-79%
Cn1c(NC2CCCCC2)cc(=O)n(C)c1=O	·	10%	-4%	-15%	28	4%
O=C(Cn1cnc2ccccc2c1=O)c1ccc2ccccc2c1	·	·	19%	?	18	6.3µM*
N#Cc1ccc(C(=O)Nc2nnc(-c3cccs3)o2)cc1	5%	?	1µM*	0.71µM*	-2	-4%
COc1cc(/C=N/NC(=O)COc2cccc(F)c2)ccc1OS(=O)(=O)c1ccc(C)cc1	17%	18µM*	4%	40%	-8	-53%
CCOC(=O)CN1NC2(CCCCCCC2)NC1=S	2%	7%	-18%	4µM*	10	-7%
COC(=O)/C(=C1/Oc2cc(C)oc(=O)c2S1)C(F)(F)F	-36%	?	1.1µM*	0.71µM*	2	-91%
CC(C)c1ccccc1NC(=S)NC(=O)C1CCCCC1	3%	-25%	·	·	7	-20%
O=C(O)CCc1nn2c3ccccc3n(Cc3ccccc3F)c2nc1=O	7%	8%	-2%	3%	1	0%
O=C(c1ccccc1F)N1CCN(S(=O)(=O)c2ccc3c(c2)OCCO3)CC1	2%	?	1%	-15%	6	-10%
Cc1c2oc3c(C)ccc(C(=O)N[C@@H]4C(=O)N[C@H](C(C)C)C(=O)N5CCC[C@H]5C(=O)N(C)CC(=O)N(C)[C@@H](C(C)C)C(=O)O[C@@H]4C)c3nc-2c(C(=O)N[C@@H]2C(=O)N[C@H](C(C)C)C(=O)N3CCC[C@H]3C(=O)N(C)CC(=O)N(C)[C@@H](C(C)C)C(=O)O[C@@H]2C)c(N)c1=O	·	·	20µM*!	0.022µM*	·	·
Nc1cc([N+](=O)[O-])ccc1O	-2%	13%	13µM*!	-1%	-21	-27%
Cc1ccc(Nc2nc(N)nc(N)c2S(=O)(=O)c2ccccc2)cc1	·	·	·	·	·	-31%
C/C(=C\c1cc2ccccc2o1)C1Nc2cccc3cccc(c23)N1	0%	4%	·	·	5	5%
COc1ccc(-c2cc(=O)c3c(O)c(OC)c(O)cc3o2)cc1	11%	?	10µM*	?	?	?
COc1cc2cccc(OC)c(=O)c2c(O)c1OC	?	?	-2%	13%[10 µM]	1	10µM*
CCCCNC(=S)NNC(=O)c1csc(C(C)C)c1	14%	30%	?	7.9µM*	-20	0%
COC(=O)C1C2CC3c4[nH]c5cc(OC)ccc5c4CCN3CC2CC(OC)C1OC (stereo not given)	·	·	1%	-7%	·	·
Cn1/c(=N/NC(=O)c2cccc(OC(F)F)c2)sc2ccccc21	9%	2%	14µM*	10µM*	-14	-39%
Cc1ccc(S(=O)(=O)N(C)CC(=O)N2CCN(Cc3ccc4c(c3)OCO4)CC2)cc1	10%	?	?	?	-12	-13%
Cc1cc(C)n(-c2nc(-n3nc(C)cc3C)c3c4c(sc3n2)COC(C)(C)C4)n1	?	13%	13µM*	3.5µM*	·	·
CC(C)n1cc(/C=N/Nc2ccc(C(=O)O)cc2)c2ccccc21	?	?	0.32µM*	0.032µM*	4	-29%
CCc1ccc(-c2nc(CN3CCC(C(=O)NCc4ccccc4OC)CC3)c(C)o2)cc1	-1%	-10%	20µM*	?	1	1%[1.84 µM]
SMILES	p53 reactivation	ELG1 DNA repair	Gal4-VP16 FLuc	RORgamma inh	Giardia killer	BRCA1 expr up
COCCNC(=O)c1ccc2c(c1)NC(=O)CS2	-3%	7%	-14%	2%	7	-15%
CC1(C)CC2(CC(c3ccccc3F)c3cc(Cl)c(O)cc3O2)NC(=S)N1 (stereo not given)	-2%	?	?	11µM*	9	-38%
COCCc1nc2ccc(C(=O)N(C)Cc3cccc(-n4cccn4)c3)cc2o1	18%	?	28%	30%	19	?
O=C(COC(=O)c1cc(-c2cccs2)nc2ccccc12)NCc1ccco1	-2%	-6%	?	-21%	-3	-28%
COc1cccc(Nc2nc3ccccc3n2C(C)C)c1	-16%	-3%	-20%	-36%	-3	-17%
O=C(O)/C=C/C(=O)Nc1ccc(Cl)cc1C(=O)c1ccccc1	-2%	-2%	-3%	14%	13	0%
Cc1nc2ccccn2c1C(=O)/C=C/c1ccc(F)cc1	?	?	?	8.9µM*	2	?
CCOC(=O)c1cnn(-c2ccccc2)c1-n1cccc1C(=O)C(=O)Nc1ccc(OC)cc1	0%	-11%	2%	9%	18	12%
COc1ccc(OC)c(NC(=S)N(CCc2c(C)[nH]c3ccc(C)cc23)Cc2cccs2)c1	8%	-28%	17%	10µM*	-11	-22%
O=C(CCn1c(=O)oc2ccccc21)Nc1ccc(C(=O)O)cc1	3%	-4%	-3%	-1%	3	-19%
Cc1ccc(-c2ccc(/C=N/NC(N)=S)o2)cc1	?	?	2.5µM*	0.56µM*	3	25%
CCOC(=O)c1ccc(COc2nc3ccccc3nc2-c2ccccc2NC(C)=O)o1	10%	-1%	-5%	4%	-2	-21%
CC(C)C(C)NC(=O)CSc1nc2scc(-c3ccco3)c2c(=O)n1-c1ccccc1 (stereo not given)	0%	0%	14µM*	?	-15	-28%
COc1ccc(/C(C)=N/NC(=O)c2ccc(CSc3cccc4cccnc34)cc2)cc1OC	2%	-9%	20%	16µM*	-15	0%
Cc1nn(CCC(=O)NNC(=S)Nc2ccc([N+](=O)[O-])cc2)c(C)c1[N+](=O)[O-]	1%	-4%	-1%	-17%	-8	9%
COc1cc2c(ccc3cc(OC)c(OC)c(O)c32)cc1O	-8%	?	1%	-6%	-5	-42%
CCCc1cc(-c2n[nH]c(=S)n2CC)cs1	6%	?	11µM*	7.1µM*	-11	38%
CC(=O)N1CCC(=NNC(=O)c2cc3ccccc3cc2O)CC1	3%	1%	-10%	10µM*	-2	-12%
CCCCNC(=O)CNC(=O)c1nn(-c2ccc(OC)c(OC)c2)c(=O)c2ccccc12	·	·	·	·	·	-13%
COc1cccc(C(=O)N2N=C(c3ccccn3)CC2(O)C(F)(F)F)c1 (stereo not given)	9%	-3%	5µM*	2µM*	9	-58%
CCOC(=O)N1CCN(S(=O)(=O)c2ccc(C(=O)Nc3sc4c(c3C(N)=O)CC(C)(C)NC4(C)C)cc2)CC1	-7%	11%	-9%	-6%	-23	-24%
c1ccc(CCCCc2ccncc2)cc1	·	·	·	·	-3	12%
